Vaccinia Venus: vaccinia inhibition (Venus reporter). 330,000 tested, 0.46% active. Potency, µM (doses to about 36.5 µM), without a hit: at the highest dose activity change, negative = inhibition, actives largely listed as inhibitors. Vaccinia virus Venus reporter expression, fluorescence; calls by dose curve; tested in A549 cells; note: % is set by controls: 0 for no effect and ±100 for the full control effect; nearly all actives have a fitted effect of over 30% in size
Pf growth 48h: inhibits P. falciparum growth in the first generation, 48 h; P. falciparum luciferase growth in erythrocytes, 48 h; Potency, µM (titrated, usually from 28.7 µM), for the others: at the highest dose activity change, negative = inhibition, most hits filed as inhibitors; 310,000 tested, 5.9% active; note: % is set by controls: 0 for no effect and ±100 for the full control effect
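Luciferase-expressing P. falciparum in infected erythrocytes (2% hematocrit, 0.1% parasitemia final) in RPMI 1640/0.5% Albumax were exposed to compound for 48 hours at 37 C, 5% CO2; growth read as luminescence.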
NS1 inh: inhibitors of influenza NS1 protein function. AID 2326. Potency, µM (highest dose often 46.1 µM), without a hit: top-dose activity, positive = more growth. 270,000 tested, 0.4% active; calls by dose curve; note: actives are rising curves; nearly all actives have a fitted effect of over 50% in size
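S. cerevisiae expressing influenza A NS1, grown in glucose, washed, then diluted 1:100 into pH 6.0 -URA galactose medium with 23 nl compound. Growth recovery read as OD600; NS1-free strain serves as control.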
HCV inhibitor: inhibitors of hepatitis C virus infection. Huh7.5.1 HCVcc-Cre infection, luciferase reporter, 44 h. Potency, µM (titrated, usually from 41.8 µM), inactives show at the highest dose activity change, negative = inhibition, actives largely listed as inhibitors. 340,000 tested, 3.4% active; note: % is set by controls: 0 for no effect and ±100 for the full control effect
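Infectious HCVcc-Cre (~0.5 moi) was added to cells just after compound, with cells seeded 4 h earlier at 1,000 per well. Luciferase activity after 44 h culture reported infection; substrate was incubated 15 min at room temperature before reading.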
VACV mCherry inh: inhibitors of vaccinia virus infection (mCherry reporter signal); Vaccinia virus mCherry reporter infection, fluorescence; Potency, µM (top dose mostly 36.5 µM), for inactives: at the highest dose activity change, negative = inhibition, most hits filed as inhibitors; 310,000 tested, 0.63% active; calls by dose curve; tested in A549 cells; note: % is set by controls: 0 for no effect and ±100 for the full control effect; nearly all actives have a fitted effect of over 35% in size
Pf growth 96h: P. falciparum growth inhibition at 96 hour, primary screen for plastid delayed-death inhibitors; P. falciparum luciferase reporter growth, 96 h; Potency, µM (highest dose often 28.7 µM), without a hit: at the top dose activity change, negative = inhibition, actives largely listed as inhibitors; 320,000 tested, 6.9% active; AID 504834; note: % is set by controls: 0 for no effect and ±100 for the full control effect
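Compounds incubated with erythrocytes infected by luciferase-expressing P. falciparum (2% hematocrit, 0.05% parasitemia final) for 96 hours, 37 C in 5% CO2. Growth inhibition scored as decreased luciferase luminescence.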
An asterisk follows results filed as active; i = inactive; u = inconclusive; x = not tested or not shown; ! = not active in a repeat; [ ] = remark or other dose. Compounds with a hit are over-represented: about 11% of the library has one in this group of screens. Unless noted, calls come from the whole dose curve; as a rule, active = well fitted inhibition curve with a large enough effect; inconclusive = small, poorly fitted or top-dose-only effect, or another doubt; inactive = no such curve, though single readings can be large or run the other way. Potency is the fitted concentration of half-maximal effect.

SMILES | Vaccinia Venus | Pf growth 48h | NS1 inh | HCV inhibitor | VACV mCherry inh | Pf growth 96h
CCCc1nnc2n1N=C(c1ccc([N+](=O)[O-])cc1)CS2 | -5% | 8% | -1% | 13% | i | -8%
CCOC(=O)CSc1nc2cc(C(=O)NCc3ccco3)ccc2c(=O)n1C1CCCCC1 | x | 5.9µM* | 1% | -4% | x | -2%
N#Cc1ccccc1OCC(=O)NCC1(N2CCCCC2)CCCCC1 | -8% | 3.3µM* | -3% | -4% | -28% | -3%
O=C(NCCCCNC(=O)c1ccco1)c1ccco1 | -5% | -3% | 1% | -6% | -8% | -24%
Cc1ccn2c(=O)nc(SCC(=O)NCc3ccccc3)nc2c1 | -6% | u | x | -1% | -9% | 7%
CS(=O)(=O)c1nc(-c2ccccc2)cc(C(F)(F)F)n1 | u | -17% | -88% | 10µM* | 14µM* | 11%
O=c1c2ccccc2n2c(-c3cccc(Cl)c3)nnc2n1Cc1ccccc1 | -12% | -20% | 1% | 0% | -21% | u
CN(Cc1cnccn1)Cc1ccccc1OCC(O)CN1CCc2ccccc2C1 (configuration not stated) | -7% | 12µM* | 2% | -13% | -30% | 14%
COc1ccccc1OCC(=O)Nc1ccncc1 | x | 53% | -4% | -14% | x | 0.52µM*
CC1CCN(Cc2c(C(=O)N/N=C/c3ccccc3O)nnn2-c2nonc2N)CC1 | u | u | -11% | 3.5µM* | 2µM* | -9%
C/C(=N/NS(=O)(=O)c1ccccc1)c1ccc(Cl)cc1 | 5% | -2% | 0% | 14% | 9% | 239%
Cc1ccc(NC2CCCN(C(=O)c3ccccn3)C2)cc1C (configuration not stated) | x | 2% | 15% | -2% | x | 13µM*
Cc1ccc(CNC(=O)CSc2ncc(S(=O)(=O)c3ccc(Br)cc3)c(=O)[nH]2)cc1 | 1% | x | x | x | 7% | x
O=C(Nc1ccc(N2CCCCCC2)cc1)c1cccc(S(=O)(=O)N2CCOCC2)c1 | -24% | 13µM* | x | 2.5µM* | -22% | 10µM*
Nc1nc(Nc2ccc(Cl)cc2)nc2ccccc12 | u | x | -27% | -8% | u | u
Cc1n[nH]c(=O)nc1NCCc1ccccc1 | x | x | 6% | 7% | x | 10%
c1ccc(CCNc2nc3ccccc3s2)cc1 | x | x | -75% | -11% | x | -36%
CCc1nnc(NC(=O)c2ccc(Br)o2)s1 | -7% | 21% | -8% | 16% | i | 5.9µM*
C#CCOCCOCCOCCNc1nc(N2CCN(C(=O)[C@H]([C@@H](C)CC)n3cc(CCCCN)nn3)CC2)nc(N2CCN(C(=O)[C@H](CCCCN)n3cc(CCCC)nn3)CC2)n1 | -15% | u | x | 25% | i | -27%
COc1ccc(N(CC(=O)Nc2ccccc2C(F)(F)F)C2=NC3CS(=O)(=O)CC3S2)cc1 (configuration not stated) | -10% | u | -15% | 10% | 12% | u
CCN1CCN(Cc2ccc(NC(=O)c3cc(NC(=O)N4CCNC4=O)cc(OC)c3)cc2C(F)(F)F)CC1 | u | 5.2µM* | 1% | u | i | 4.1µM*
Clc1ccc(Cn2cc(/C=N/n3cnnc3)c3ccccc32)cc1 | u | u | -6% | 10µM* | x | -21%
O=C(NCc1ccccc1F)C1CCCN1C(=O)Nc1cccc(F)c1 (configuration not stated) | -5% | -17% | 21% | 5% | -18% | 44%
Cc1cccc(-n2nnc3cnn(C)c3c2=O)c1 | -3% | -40% | -5% | -2% | x | u
C=CCn1c(SCC(=O)NC(=O)c2cccn2C)nc2ccccc2c1=O | -16% | 3.7µM* | 4% | u | -14% | 10%
SMILES | Vaccinia Venus | Pf growth 48h | NS1 inh | HCV inhibitor | VACV mCherry inh | Pf growth 96h
O=C(Nc1ccc(S(=O)(=O)N2CCCC2)cc1)c1ccc([N+](=O)[O-])o1 | x | x | x | 2.8µM* | x | x
CC1(C(=O)Nc2ccccc2)Cc2ccccc2C(=O)O1 (configuration not stated) | -4% | 1% | 1% | -17% | i | 9.3µM*
COc1ccc(-c2cn3c(n2)sc2cc(C(=O)NCCC4=CCCCC4)ccc23)cc1 | -2% | x | x | x | -7% | x
CC(=O)C(C)Oc1ccc2c3c(c(=O)oc2c1C)CCCC3 (configuration not stated) | x | 9.3µM* | -121% | 10µM* | x | 8.3µM*
Cn1c(=O)n(CCc2ccccc2)c(=O)c2c1nc1n2CCCN1Cc1ccccc1 | -7% | u | -62% | 16% | x | -26%
Cc1ccc(NS(=O)(=O)c2cccc(C(=O)NC3CCN(Cc4ccccc4)CC3)c2)c(C)c1 | x | x | x | 14µM* | x | x
Nc1nnc(SCC(=O)Nc2sc3c(c2C(=O)c2ccccc2)CCCC3)s1 | -14% | -18% | 7% | u | -26% | u
CCOc1cc(S(=O)(=O)NCc2ccccn2)ccc1Cl | -7% | -10% | -3% | -1% | -18% | 8.3µM*
CCOc1ccc(Cc2onc3c2C(=O)CC(C)(C)C3)cc1OCC | -5% | u | x | u | -16% | 9%
CCSCCOC(=O)C1=C(C)NC(=O)NC1c1ccccc1 (configuration not stated) | -14% | x | 6% | -3% | -10% | -11%
C#CCOCCOCCOCCNc1nc(N2CCN(C(=O)CCCCCCCCCCNC(=O)[C@H](CO)n3cc(CCCSC)nn3)CC2)nc(N2CCN(C(=O)CCCCCCCCCCNC(=O)[C@H](CCCCN)n3cc(CCO)nn3)CC2)n1 | u | x | x | 44% | i | x
Cc1onc(-c2ccccc2)c1C(=O)N/N=C/c1ccc([N+](=O)[O-])s1 | u | 12µM* | -30% | u | u | u
Cc1ccc(C)c(NC(=S)N2CCN(S(C)(=O)=O)CC2)c1 | -9% | 6% | 8% | 13% | -3% | 20%
CCn1nc(C)c(/C=N/NC(=O)c2nc3nc(C)cc(C)n3n2)c1C | x | 9% | 5% | 14% | x | 22%
COC(=O)[C@H](C)N(Cc1ccc(Cl)c(Cl)c1)S(=O)(=O)CCN1CCN(c2ccccc2)CC1 | u | x | x | u | 14µM* | x
COc1ccc(-n2c(CN3CCN(c4ccccn4)CC3)nc3ccc([N+](=O)[O-])cc3c2=O)c(OC)c1 | x | 12µM* | 14% | u | x | -1%
CC[C@@H]1OC(=O)[C@H](C)[C@H](O[C@@H]2C[C@](C)(OC)[C@H](O)[C@H](C)O2)[C@H](C)[C@H](O[C@@H]2O[C@@H](C)C[C@@H](N(C)C)[C@@H]2O)[C@](C)(O)C[C@H](C)C(=NOCOCCOC)[C@H](C)[C@H](O)[C@]1(C)O | x | -5%[12.8 µM] | x | x | x | 1.6µM*
NS(=O)(=O)c1ccc(NCc2nc3ccccc3[nH]2)cc1 | x | x | -3% | x | x | x

High-throughput results as filed in PubChem.
